From PubChem BioAssay (Tox21)
Inconclusive results are not listed. A number with no mark means an inactive call. Calls of active or inactive are those of the source. Calls come from the whole dose curve; as a rule, active = well fitted cell-killing curve with a large enough effect in the repeat runs; inconclusive = weak or mixed curves; inactive = flat fitted curve, though single readings scatter.

assay: qHTS RealTime-Glo MT Cell Viability Assay in HepG2 cells - 8 hour (AID 1224873); conditions: RealTime-Glo luminescence; series mostly up to 76.8 µM; viability change, negative = cytotoxic: at the top concentration; note: nearly all actives have a fitted effect of over 55% in size
Text: National Center for Advancing Translational Sciences [NCATS]
NIH Chemical Genomics Center [NCGC]
U.S. Environmental Protection Agency [EPA]
National Institutes of Environmental Health Sciences [NIEHS]
National Toxicology Program [NTP]
U.S. Food and Drug Administration [FDA]
Measure of cell viability is critical in the cell-base assay. Analysis of cell viability is necessary for the characterization of cell responses to cytotoxic drugs and environmental stress. A RealTime-Glo MT Cell Viability Assay to monitor cell viability in real time of continues cell culture during 40 hours of compound treatment was used to screen Tox21 10K library compounds in HepG2 cells. The RealTime-Glo MT Cell Viability Assay is a nonlytic, homogeneous, bioluminescent method to measure cell viability in real time using a simple, plate-based method. The assay involves adding NanoLuc luciferase and a cell-permeant prosubstrate to cells in culture. Viable cells reduce the proprietary prosubstrate to generate a substrate for NanoLuc luciferase. This substrate diffuses from cells into the surrounding culture medium, where it is rapidly used by the NanoLuc Enzyme to produce a luminescent signal. The signal correlates with the number of viable cells, making the assay well suited for cytotoxicity studies.
Tox21 Assay Protocol Summary:
The mixture of HepG2 cell suspension and reagents were dispensed at 600cells/6 ul/well in 1536-well tissue culture treated black solid bottom plates using a Multidrop dispenser. After the assay plates were incubated at a 37 C/5% CO2 incubator for 5 hours, 23 nL of compounds dissolved in DMSO, positive and negative controls was transferred to the assay plate by a pintool work station. The plates were incubated at 37 C for 40 hours. The luminescence intensity were measured at 0h, 8h, 16h, 24h, 32h and 40h time points using ViewLux plate reader during compound treatment.
% is set by controls: 0 for no effect and ±100 for the full control effect; potency is the fitted concentration of half-maximal effect.

Compound	viability change, negative = cytotoxic	Potency
CCCCc1ccccc1	7.77%	–
CCCCN(CCCC)C(=S)S	-0.733%	–
C1=CCC=C1	0.742%	–
Oc1cc(Cl)c(Cl)c(Cl)c1Cl	-15.6%	–
N#Cc1sc2c(=O)c3ccccc3c(=O)c=2sc1C#N	–	9.77 µM (active)
CCNS(=O)(=O)C(F)(F)C(F)(F)C(F)(F)C(F)(F)C(F)(F)C(F)(F)C(F)(F)C(F)(F)F	1.44%	–
O=[N+]([O-])c1ccccc1-c1ccccc1	-1.23%	–
CCO/N=C(\CC)C1=C(O)CC(c2c(C)cc(C)cc2C)CC1=O (stereo not given)	0.831%	–
O=S1OCC2C(CO1)C1(Cl)C(Cl)=C(Cl)C2(Cl)C1(Cl)Cl (stereo not given)	–	48.9 µM (active)
CC(C)N(C(=O)SC/C(Cl)=C/Cl)C(C)C	1.19%	–
CCC(C)c1cccc(C(C)CC)c1O (stereo not given)	-15.8%	–
CC[N+]1(CC)CCC(OC(=O)C(O)(c2ccccc2)c2ccccc2)C1 (stereo not given)	-0.784% [at 35.3 µM]	–
ClCBr	0.278%	–
c1ccc2nc(N3CCNCC3)ccc2c1	-2.55% [at 35.3 µM]	–
Clc1c(Cl)c(Cl)c(Cl)c(Cl)c1Cl	1.69% [at 6.97 µM]	–
O=c1[nH]c(Cl)c(Cl)cc1Cl	2.22%	–
CCCCC/C=C\C/C=C\C/C=C\C/C=C\CCCC(=O)NCC(=O)O	-0.132% [at 35.3 µM]	–
CCC[CH2][Sn]([CH2]CCC)([CH2]CCC)[CH2]CCC	–	11 µM (active)
N#Cc1c2ccccc2cc2ccccc12	-1.46%	–
CC(=O)[O-].CC(=O)[O-].CC(=O)[O-].[Sb+3]	-4.57% [at 2.72 µM]	–

Compound	viability change, negative = cytotoxic	Potency
[Cl][Hg][c]1ccccc1	–	2.75 µM (active)
Cc1ccn2nc(S(=O)(=O)Nc3c(F)cccc3F)nc2n1	6.94%	–
CC(C)NCC(O)c1ccccc1Cl (stereo not given)	2.22% [at 35.3 µM]	–
ClC1=C(Cl)[C@]2(Cl)[C@H]3[C@H]([C@@H]4C=C[C@H]3C4)[C@@]1(Cl)C2(Cl)Cl	–	49 µM (active)
Oc1cc(Cl)cc(Cl)c1	-5.28%	–
C=CC(=C)C	0.549%	–
c1cc[n+]2c(c1)-c1cccc[n+]1CC2	2.01% [at 35.3 µM]	–
COC(=O)c1ccccc1S(=O)(=O)NC(=O)Nc1nc(C)nc(OC)n1	-1.75%	–
O=C(NC(=O)c1c(F)cccc1F)Nc1ccc(Oc2ccc(C(F)(F)F)cc2Cl)cc1F	-18.2%	–
C=Cc1cccc(CCl)c1	0.429% [at 200 µM]	–
S=C=Nc1ccccc1	0.596%	–
O=[N+]([O-])C(Br)Br	-10.9%	–
O=[N+]([O-])c1cc(C(F)(F)F)c(Cl)c([N+](=O)[O-])c1Nc1ncc(C(F)(F)F)cc1Cl	–	24.5 µM (active)
Oc1ccc(Cl)c(Cl)c1	-1.97%	–
BrCCCBr	0.599%	–
CCOC(=O)Cc1ccccc1	7.22%	–
BrCC(Br)(Br)Br	-9.57%	–
CCOP(=O)(OCC)Oc1cc(C)nc(C(C)C)n1	0.0023%	–
CSSC	-1.24%	–
c1ccc2c(c1)cc1ccc3cccc4ccc2c1c34	-15.5%	–
